In the supplement of paper PMC10849652:
About 8,800 targets were measured; listed, in parts, are those with a hit and a random draw of the rest. About 0.5% of all pairs of compound and target were hits. Unmarked numbers belong to inactive results.

What follows are targets tested with COc1cc2nc(-c3cc(F)ccc3O)nc(N[C@@H]3CNC[C@H]3C(C)(C)O)c2cc1OC (assay: log2 fold change, soluble protein after heating vs DMSO (PISA); higher = thermal stabilisation; K562 lysate, 10 uM; active = over 0.2 and 3.5 SD of the protein, either way, in both replicates (recomputed)).
Outline: (§1)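 Following dounce homogenisation of K562 pellets in PBS pH 7.4 with 1 mM MgCl2, crude extract at 1 mg/mL protein was incubated for 30 min with 10 μM compound. Aliquots were then heated for 3 min over 48°C-58°C and pooled, NP-40 was added to 0.5% at 4°C, and soluble protein was recovered as the supernatant at 21,000xg for 90 min. Channel-sum-equalised TMTpro 16plex LC-MS/MS quantified this protein. Each value, from duplicates, is a log-two fold change in thermal stability relative to solvent controls.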

Chain of UniProt Q8N4L2 (Q8N4L2 whole entry, looked up): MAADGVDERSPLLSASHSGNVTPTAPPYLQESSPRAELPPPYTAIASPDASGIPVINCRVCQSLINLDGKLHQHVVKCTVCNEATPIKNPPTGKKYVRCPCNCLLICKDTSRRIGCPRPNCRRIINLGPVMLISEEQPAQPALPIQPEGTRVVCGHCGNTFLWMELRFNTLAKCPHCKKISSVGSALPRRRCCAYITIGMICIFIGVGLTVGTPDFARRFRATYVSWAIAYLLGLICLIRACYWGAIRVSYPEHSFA
Chain of UniProt Q29RF7 (Q29RF7 whole entry, looked up): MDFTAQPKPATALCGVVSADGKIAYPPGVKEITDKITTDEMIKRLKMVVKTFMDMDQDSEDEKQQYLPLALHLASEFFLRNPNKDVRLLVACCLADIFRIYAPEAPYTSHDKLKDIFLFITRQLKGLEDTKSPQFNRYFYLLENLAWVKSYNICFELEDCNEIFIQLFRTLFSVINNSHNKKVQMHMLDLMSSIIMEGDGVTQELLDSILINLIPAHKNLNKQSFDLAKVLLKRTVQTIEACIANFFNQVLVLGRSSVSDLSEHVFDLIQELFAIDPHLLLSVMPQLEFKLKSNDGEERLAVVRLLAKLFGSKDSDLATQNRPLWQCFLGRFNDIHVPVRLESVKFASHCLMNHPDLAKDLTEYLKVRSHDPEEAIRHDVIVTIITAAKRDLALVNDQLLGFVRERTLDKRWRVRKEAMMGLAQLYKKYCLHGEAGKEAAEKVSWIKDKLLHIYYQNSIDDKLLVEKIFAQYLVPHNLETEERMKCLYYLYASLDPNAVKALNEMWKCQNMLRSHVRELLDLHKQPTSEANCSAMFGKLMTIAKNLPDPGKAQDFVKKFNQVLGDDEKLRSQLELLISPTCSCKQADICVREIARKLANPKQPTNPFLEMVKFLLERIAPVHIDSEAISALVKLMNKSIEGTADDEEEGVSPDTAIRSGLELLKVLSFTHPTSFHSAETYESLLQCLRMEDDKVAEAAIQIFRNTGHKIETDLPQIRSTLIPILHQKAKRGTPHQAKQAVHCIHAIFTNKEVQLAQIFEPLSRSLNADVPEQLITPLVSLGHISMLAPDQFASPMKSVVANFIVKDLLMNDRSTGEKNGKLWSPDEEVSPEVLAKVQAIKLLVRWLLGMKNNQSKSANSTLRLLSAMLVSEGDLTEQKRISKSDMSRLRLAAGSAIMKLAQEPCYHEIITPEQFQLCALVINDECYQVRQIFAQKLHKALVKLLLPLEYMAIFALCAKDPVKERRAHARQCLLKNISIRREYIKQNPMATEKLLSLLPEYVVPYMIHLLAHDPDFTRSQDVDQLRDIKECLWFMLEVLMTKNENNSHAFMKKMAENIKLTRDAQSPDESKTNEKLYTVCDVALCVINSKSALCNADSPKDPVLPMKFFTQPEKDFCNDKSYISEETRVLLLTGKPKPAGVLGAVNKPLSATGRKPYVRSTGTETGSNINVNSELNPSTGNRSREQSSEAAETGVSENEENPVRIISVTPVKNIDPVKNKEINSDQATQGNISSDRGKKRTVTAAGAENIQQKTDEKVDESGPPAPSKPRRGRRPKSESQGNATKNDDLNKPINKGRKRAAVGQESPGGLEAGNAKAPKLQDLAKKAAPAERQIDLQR
Chain of UniProt Q13492 (Q13492 whole entry, looked up): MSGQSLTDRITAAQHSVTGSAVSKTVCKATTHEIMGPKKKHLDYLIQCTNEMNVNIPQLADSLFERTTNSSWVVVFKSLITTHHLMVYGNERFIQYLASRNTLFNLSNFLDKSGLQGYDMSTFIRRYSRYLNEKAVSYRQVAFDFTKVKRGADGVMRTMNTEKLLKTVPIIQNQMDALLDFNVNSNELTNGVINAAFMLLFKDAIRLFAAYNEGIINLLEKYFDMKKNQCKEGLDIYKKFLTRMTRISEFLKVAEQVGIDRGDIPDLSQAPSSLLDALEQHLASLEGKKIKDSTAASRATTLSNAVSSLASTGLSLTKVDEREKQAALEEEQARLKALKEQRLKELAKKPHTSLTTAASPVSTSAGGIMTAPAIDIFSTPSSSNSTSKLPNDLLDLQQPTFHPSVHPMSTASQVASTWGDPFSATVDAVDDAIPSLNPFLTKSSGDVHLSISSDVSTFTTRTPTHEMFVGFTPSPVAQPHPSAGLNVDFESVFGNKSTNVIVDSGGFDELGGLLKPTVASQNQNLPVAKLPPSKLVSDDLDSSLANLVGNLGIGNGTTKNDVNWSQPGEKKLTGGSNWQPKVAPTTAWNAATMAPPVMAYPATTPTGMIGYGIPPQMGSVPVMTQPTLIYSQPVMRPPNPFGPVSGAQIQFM
Chain of UniProt Q96S99 (Q96S99 whole entry, looked up): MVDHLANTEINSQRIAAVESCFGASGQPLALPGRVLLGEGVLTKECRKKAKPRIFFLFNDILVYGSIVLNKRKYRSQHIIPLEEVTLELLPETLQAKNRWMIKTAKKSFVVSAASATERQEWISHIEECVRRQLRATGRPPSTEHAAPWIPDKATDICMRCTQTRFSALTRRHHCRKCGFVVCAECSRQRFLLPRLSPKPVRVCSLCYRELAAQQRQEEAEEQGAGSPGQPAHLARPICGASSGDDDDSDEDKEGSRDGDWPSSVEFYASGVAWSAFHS
Chain of UniProt Q5VU43 (Q5VU43 whole entry, looked up): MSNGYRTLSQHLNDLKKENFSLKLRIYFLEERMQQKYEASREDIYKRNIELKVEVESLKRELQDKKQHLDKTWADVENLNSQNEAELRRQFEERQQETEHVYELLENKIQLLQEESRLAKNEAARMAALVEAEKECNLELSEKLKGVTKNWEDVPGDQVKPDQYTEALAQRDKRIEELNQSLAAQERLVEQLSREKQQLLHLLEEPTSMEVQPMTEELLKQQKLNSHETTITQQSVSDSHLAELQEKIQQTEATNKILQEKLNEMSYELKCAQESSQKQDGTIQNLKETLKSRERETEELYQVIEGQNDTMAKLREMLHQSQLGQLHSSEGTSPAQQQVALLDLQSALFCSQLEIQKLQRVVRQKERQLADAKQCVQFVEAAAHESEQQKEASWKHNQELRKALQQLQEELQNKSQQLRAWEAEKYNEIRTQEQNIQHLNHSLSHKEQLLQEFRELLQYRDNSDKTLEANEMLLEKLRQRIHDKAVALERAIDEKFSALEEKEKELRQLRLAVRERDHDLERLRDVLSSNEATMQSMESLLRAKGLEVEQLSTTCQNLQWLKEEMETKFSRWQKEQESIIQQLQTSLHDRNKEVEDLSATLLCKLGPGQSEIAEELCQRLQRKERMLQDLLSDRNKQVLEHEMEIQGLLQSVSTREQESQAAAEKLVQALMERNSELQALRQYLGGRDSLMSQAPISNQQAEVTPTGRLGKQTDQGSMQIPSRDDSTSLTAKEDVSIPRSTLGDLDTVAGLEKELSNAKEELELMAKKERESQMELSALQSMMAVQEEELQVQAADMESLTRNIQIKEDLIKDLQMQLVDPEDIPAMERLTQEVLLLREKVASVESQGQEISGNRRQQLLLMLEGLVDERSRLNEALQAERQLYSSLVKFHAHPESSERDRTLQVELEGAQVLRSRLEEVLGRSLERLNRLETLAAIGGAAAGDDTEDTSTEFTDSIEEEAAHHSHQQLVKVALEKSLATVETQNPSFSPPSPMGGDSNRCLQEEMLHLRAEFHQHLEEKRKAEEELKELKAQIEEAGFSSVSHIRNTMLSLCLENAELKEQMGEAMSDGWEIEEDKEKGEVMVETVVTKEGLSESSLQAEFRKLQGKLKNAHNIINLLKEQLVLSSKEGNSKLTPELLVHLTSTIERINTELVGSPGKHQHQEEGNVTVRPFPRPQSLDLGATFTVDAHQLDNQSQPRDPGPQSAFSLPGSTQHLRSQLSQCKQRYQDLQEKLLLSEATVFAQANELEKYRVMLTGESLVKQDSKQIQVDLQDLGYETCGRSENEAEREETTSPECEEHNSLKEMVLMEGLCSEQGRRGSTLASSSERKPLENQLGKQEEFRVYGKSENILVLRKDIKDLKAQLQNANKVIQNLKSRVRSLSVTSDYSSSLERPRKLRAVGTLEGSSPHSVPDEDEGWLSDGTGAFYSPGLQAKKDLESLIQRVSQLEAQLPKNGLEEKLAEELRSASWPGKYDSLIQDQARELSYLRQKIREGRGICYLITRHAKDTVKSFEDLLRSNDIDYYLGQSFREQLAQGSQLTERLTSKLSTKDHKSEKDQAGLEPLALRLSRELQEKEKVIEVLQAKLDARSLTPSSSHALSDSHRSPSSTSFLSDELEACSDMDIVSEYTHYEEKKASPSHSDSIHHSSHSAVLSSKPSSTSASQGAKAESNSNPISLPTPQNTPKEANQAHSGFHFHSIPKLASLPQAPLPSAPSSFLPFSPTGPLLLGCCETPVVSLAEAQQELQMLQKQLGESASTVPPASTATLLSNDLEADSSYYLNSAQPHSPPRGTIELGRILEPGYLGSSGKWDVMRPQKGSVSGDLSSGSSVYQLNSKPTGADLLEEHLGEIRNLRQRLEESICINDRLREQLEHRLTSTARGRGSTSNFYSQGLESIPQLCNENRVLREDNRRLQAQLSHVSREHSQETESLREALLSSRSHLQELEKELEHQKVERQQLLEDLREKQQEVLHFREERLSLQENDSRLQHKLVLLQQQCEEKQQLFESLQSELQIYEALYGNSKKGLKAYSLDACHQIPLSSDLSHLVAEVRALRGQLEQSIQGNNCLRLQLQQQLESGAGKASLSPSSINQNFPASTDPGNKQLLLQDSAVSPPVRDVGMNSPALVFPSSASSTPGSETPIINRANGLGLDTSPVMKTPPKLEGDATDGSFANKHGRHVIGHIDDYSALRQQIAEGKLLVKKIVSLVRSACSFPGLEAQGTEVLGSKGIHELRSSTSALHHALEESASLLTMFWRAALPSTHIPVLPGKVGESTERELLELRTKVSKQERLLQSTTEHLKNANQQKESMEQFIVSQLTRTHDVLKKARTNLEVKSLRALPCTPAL
Chain of UniProt Q96CD2 (Q96CD2 whole entry, looked up): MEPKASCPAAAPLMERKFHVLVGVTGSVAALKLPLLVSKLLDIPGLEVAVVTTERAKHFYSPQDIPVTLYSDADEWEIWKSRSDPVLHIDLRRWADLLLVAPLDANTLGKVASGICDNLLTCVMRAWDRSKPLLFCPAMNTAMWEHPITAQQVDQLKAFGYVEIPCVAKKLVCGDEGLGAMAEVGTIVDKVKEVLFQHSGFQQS

Q: With PUS1 (UniProt Q9Y606) as the target, how does the log2 fold change read?
A: 0.014

Q: For PTPN23 (UniProt Q9H3S7), which log2 fold change is on record?
A: -0.017

Q: PDCD6IP (UniProt Q8WUM4) was tested. Which log2 fold change did it give?
A: 0.013

Q: Which log2 fold change does the source give for PMS2 (UniProt P54278) here?
A: 0.02

Q: PSTPIP2 (UniProt Q9H939) was tested. Which log2 fold change did it give?
A: -0.03

Q: With PUM1 isoform 3 (UniProt Q14671) as the target, how does the log2 fold change read?
A: 0.017

Q: With PICALM (UniProt Q13492) as the target, how does the log2 fold change read?
A: 0.017

Q: How did the log2 fold change turn out when PTPN1 (UniProt P18031) was run?
A: 0.047

Q: PPP2R5C isoform 5 (UniProt Q13362) was tested. Which log2 fold change did it give?
A: -0.014

Q: Which log2 fold change does the source give for POLD3 (UniProt Q15054) here?
A: 0.007

Q: PIP4K2A (UniProt P48426) was tested. Which log2 fold change did it give?
A: 0.005

Q: How did the log2 fold change turn out when PDS5A (UniProt Q29RF7) was run?
A: 0

Q: For PFN1 (UniProt P07737), which log2 fold change is on record?
A: -0.013

Q: How did the log2 fold change turn out when PLXNB2 (UniProt O15031) was run?
A: 0.054

Q: How did the log2 fold change turn out when PFAS (UniProt O15067) was run?
A: -0.011

Q: PITRM1 isoform 2 (UniProt Q5JRX3) was tested. Which log2 fold change did it give?
A: -0.016

Q: With PPP1R8 (UniProt Q12972) as the target, how does the log2 fold change read?
A: -0.012

Q: How did the log2 fold change turn out when PLEKHF1 (UniProt Q96S99) was run?
A: -0.001

Q: For PRKACB isoform 2 (UniProt P22694), which log2 fold change is on record?
A: 0.51 (active)

Q: PIP4K2C (UniProt Q8TBX8) was tested. Which log2 fold change did it give?
A: 0.104

Q: Which log2 fold change does the source give for PDPK1 (UniProt O15530) here?
A: 0.15

Q: Which log2 fold change does the source give for PIK3C3 (UniProt Q8NEB9) here?
A: 0.048

Q: Which log2 fold change does the source give for PHOSPHO2 (UniProt Q8TCD6) here?
A: -0.008

Q: Which log2 fold change does the source give for PFKP (UniProt Q01813) here?
A: 0.009

Q: How did the log2 fold change turn out when PHKG2 (UniProt P15735) was run?
A: 0.192

Q: For PPCDC (UniProt Q96CD2), which log2 fold change is on record?
A: 0.032

Q: For PDE2A (UniProt O00408), which log2 fold change is on record?
A: 0.048

Q: With PRKCB isoform 2 (UniProt P05771) as the target, how does the log2 fold change read?
A: 0.148

Q: Which log2 fold change does the source give for PIP4P2 (UniProt Q8N4L2) here?
A: 0.052

Q: PHKA1 (UniProt P46020) was tested. Which log2 fold change did it give?
A: 0.084

Q: PIK3R2 (UniProt O00459) was tested. Which log2 fold change did it give?
A: 0.02

Q: Which log2 fold change does the source give for PSMB9 (UniProt P28065) here?
A: 0.139

Q: For PHACTR4 isoform 2 (UniProt Q8IZ21), which log2 fold change is on record?
A: 0.004

Q: How did the log2 fold change turn out when PI4K2A (UniProt Q9BTU6) was run?
A: -0.056

Q: For PDE4DIP isoform 4 (UniProt Q5VU43), which log2 fold change is on record?
A: -0.007

Q: Which log2 fold change does the source give for PDXDC1 (UniProt Q6P996) here?
A: -0.006

Q: How did the log2 fold change turn out when PPIL2 (UniProt Q13356) was run?
A: 0.027

Q: PRRC2A (UniProt P48634) was tested. Which log2 fold change did it give?
A: 0.005

Q: PCBP3 (UniProt P57721) was tested. Which log2 fold change did it give?
A: 0.015

The targets below were run with COc1cc2ncnc(Nc3ccc(F)c(Cl)c3)c2cc1OCCCN1CCOCC1 [gefitinib] in the same assay as above.
Outline: as §1

Q: For PUS1 (UniProt Q9Y606), which log2 fold change is on record?
A: -0.019

Q: How did the log2 fold change turn out when PTPN23 (UniProt Q9H3S7) was run?
A: 0.005

Q: How did the log2 fold change turn out when PDCD6IP (UniProt Q8WUM4) was run?
A: -0.001

Q: PMS2 (UniProt P54278) was tested. Which log2 fold change did it give?
A: 0.024

Q: Which log2 fold change does the source give for PSTPIP2 (UniProt Q9H939) here?
A: -0.028

Q: Which log2 fold change does the source give for PUM1 isoform 3 (UniProt Q14671) here?
A: -0.014

Q: Which log2 fold change does the source give for PICALM (UniProt Q13492) here?
A: 0.008

Q: How did the log2 fold change turn out when PTPN1 (UniProt P18031) was run?
A: 0.014

Q: Which log2 fold change does the source give for PPP2R5C isoform 5 (UniProt Q13362) here?
A: 0.004

Q: Which log2 fold change does the source give for POLD3 (UniProt Q15054) here?
A: -0.018

Q: How did the log2 fold change turn out when PIP4K2A (UniProt P48426) was run?
A: 0.037

Q: For PDS5A (UniProt Q29RF7), which log2 fold change is on record?
A: -0.005

Q: For PFN1 (UniProt P07737), which log2 fold change is on record?
A: 0.004

Q: For PLXNB2 (UniProt O15031), which log2 fold change is on record?
A: 0.016

Q: For PFAS (UniProt O15067), which log2 fold change is on record?
A: -0.009

Q: For PITRM1 isoform 2 (UniProt Q5JRX3), which log2 fold change is on record?
A: 0.044

Q: With PPP1R8 (UniProt Q12972) as the target, how does the log2 fold change read?
A: -0.05

Q: PLEKHF1 (UniProt Q96S99) was tested. Which log2 fold change did it give?
A: 0.007

Q: For PRKACB isoform 2 (UniProt P22694), which log2 fold change is on record?
A: 0.006

Q: For PIP4K2C (UniProt Q8TBX8), which log2 fold change is on record?
A: 0.083

Q: Which log2 fold change does the source give for PDPK1 (UniProt O15530) here?
A: 0.016

Q: PIK3C3 (UniProt Q8NEB9) was tested. Which log2 fold change did it give?
A: -0.037

Q: For PHOSPHO2 (UniProt Q8TCD6), which log2 fold change is on record?
A: 0.016

Q: PFKP (UniProt Q01813) was tested. Which log2 fold change did it give?
A: -0.006

Q: For PHKG2 (UniProt P15735), which log2 fold change is on record?
A: 0.03

Q: How did the log2 fold change turn out when PPCDC (UniProt Q96CD2) was run?
A: 0.028

Q: With PDE2A (UniProt O00408) as the target, how does the log2 fold change read?
A: -0.01

Q: With PRKCB isoform 2 (UniProt P05771) as the target, how does the log2 fold change read?
A: 0.008

Q: PIP4P2 (UniProt Q8N4L2) was tested. Which log2 fold change did it give?
A: 0.111

Q: How did the log2 fold change turn out when PHKA1 (UniProt P46020) was run?
A: 0.041

Q: For PIK3R2 (UniProt O00459), which log2 fold change is on record?
A: -0.052

Q: How did the log2 fold change turn out when PSMB9 (UniProt P28065) was run?
A: -0.016

Q: Which log2 fold change does the source give for PHACTR4 isoform 2 (UniProt Q8IZ21) here?
A: -0.022

Q: With PI4K2A (UniProt Q9BTU6) as the target, how does the log2 fold change read?
A: 0.021

Q: PDE4DIP isoform 4 (UniProt Q5VU43) was tested. Which log2 fold change did it give?
A: -0.059

Q: With PDXDC1 (UniProt Q6P996) as the target, how does the log2 fold change read?
A: 0.032

Q: With PPIL2 (UniProt Q13356) as the target, how does the log2 fold change read?
A: 0.005

Q: For PRRC2A (UniProt P48634), which log2 fold change is on record?
A: -0.008

Q: PCBP3 (UniProt P57721) was tested. Which log2 fold change did it give?
A: -0.023
